Values joined by “and” are separate entries in the source; they are usually repeats but may differ in a detail not shown here. Identical values can stand only once. Records with an inconclusive call do not appear. Some compounds were tested as several samples or in several runs, with calls that do not always agree. Active and inactive are the calls of the source. How the source made its calls, unless noted: active means hit-call score of the fitted dose curve at least 0.9, where 1 is the maximum; inconclusive means response in the unintended direction; inactive means score below 0.9.
How the values were obtained:
[1] = molecular target: Estrogen receptor (Homo sapiens) (UniProt P03372); assay: ATG_hERa_XSP2: Attagene TRANS-FACTORIAL Multi-Species (XSP2) HepG2 Assay for human Estrogen Receptor (ERa) (AID 2283827)
In short: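 HepG2 cells transiently transfected with multiplexed GAL4-UAS reporters driven by chimeric receptor-Gal4 proteins, dosed 24 h with 3 nM 6-alpha-fluorotestosterone and 1.5 nM norgestrel present. Reporter mRNA by RT-PCR and capillary electrophoresis; gain-of-signal fit versus DMSO.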

[2] = molecular target: Peroxisome proliferator-activated receptor gamma (Homo sapiens) (UniProt P37231); assay: ATG_hPPARg_XSP2: Attagene TRANS-FACTORIAL Multi-Species (XSP2) HepG2 Assay for human Peroxisome Proliferator-activated Receptor gamma (PPARg) (AID 2283829);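 further: actives raise reporter mRNA above DMSO so AC50 reflects PPARg activation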
In short: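 Transient MRTU transfection, HepG2; TRANS format (exogenous NR-Gal4 chimeras). 24 h chemical exposure with 3 nM 6-alpha-fluorotestosterone and 1.5 nM norgestrel present. Readout: reporter mRNA via RT-PCR/CE fluorescence, up-direction vs DMSO.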

[3] = molecular target: mouse Peroxisome Proliferator-activated Receptor gamma (PPARg), Pparg (gene 19016) (UniProt P37238); assay: ATG_mPPARg_XSP2: Attagene TRANS-FACTORIAL Multi-Species (XSP2) HepG2 Assay for mouse Peroxisome Proliferator-activated Receptor gamma (PPARg) (AID 2283830);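 further: hits are gains in reporter mRNA above DMSO so AC50 marks activation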
In short: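 HepG2 cells transiently transfected with GAL4-UAS reporter units for chimeric NR-Gal4 proteins including mouse PPARg, exposed 24 h; medium contained 3 nM 6-alpha-fluorotestosterone and 1.5 nM norgestrel. Reporter mRNA quantified by RT-PCR, HpaI digestion and capillary electrophoresis, vs DMSO.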

[4] = molecular target: Nuclear receptor subfamily 1 group I member 2 (Mus musculus) (UniProt O54915); assay: ATG_mPXR_XSP2: Attagene TRANS-FACTORIAL Multi-Species (XSP1) HepG2 Assay for mouse Pregnane X Receptor (PXR) (AID 2283831)
In short: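 Transient HepG2 transfection, multiplexed GAL4-UAS reporters, NR-GAL4 chimeras. 24 h compound exposure. Readout: reporter mRNA, RT-PCR, fluorescent capillary electrophoresis; positive direction vs DMSO baseline.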

[5] = tested on: zebrafish Peroxisome Proliferator-activated Receptor gamma (PPARg), gene 557037; assay: ATG_zfPPARg_XSP2: Attagene TRANS-FACTORIAL Multi-Species (XSP2) HepG2 Assay for zebrafish Peroxisome Proliferator-activated Receptor gamma (PPARg) (AID 2283833);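 further: reporter mRNA from a zebrafish PPARg GAL4 chimera measured by RT-PCR and capillary electrophoresis; actives increase reporter signal over DMSO so AC50 reflects activation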
In short: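 Transfect HepG2 with multiplexed GAL4-UAS reporter constructs; dose chemical 24 h; isolate RNA, reverse-transcribe, PCR-amplify, label and digest reporter products; resolve by capillary electrophoresis. Activity taken as increase over DMSO.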

[6] = tested on: turtle Thyroid Hormone Receptor, alpha (TRa), gene 101949057; assay: ATG_trTRa_XSP2: Attagene TRANS-FACTORIAL Multi-Species (XSP1) HepG2 Assay for turtle Thyroid Hormone Receptor, alpha (TRa) (AID 2283834);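 further: hits raise reporter mRNA over the DMSO baseline so AC50 marks activators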
In short: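 Readout: reporter mRNA induction, fluorescence after RT-PCR, HpaI digestion and capillary electrophoresis. Transiently transfected HepG2, exogenous NR-Gal4 chimera driving GAL4-UAS reporter, 24 h compound exposure. Activity fitted upward relative to DMSO baseline.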

[7] = ATG_M_61_XSP2: Attagene TRANS-FACTORIAL Multi-Species (XSP2) HepG2 Assay for M61 Transcription Factor (Internal Marker) (AID 2283835; active means hit-call score of the fitted dose curve at least 0.9, where 1 is the maximum; inactive means score below 0.9;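 further: active means a rise in signal above the DMSO baseline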)
Experimental: ATG_XSP2_multi-species_TRANS is a cell-based, multiplexed assay created by modifying the existing Attagene TRANS-FACTORIAL system to include a panel of nuclear receptors from some or all the following species: human (Homo sapiens), mouse (Mus musculus), frog (Xenopus laevis), zebrafish (Danio rerio), chicken (Gallus gallus), and turtle (Chrysemys picta). The ECOTOX-FACTORIAL format uses HepG2, a human liver cell line, with measurements taken at 24 hours after chemical dosing in a 24-well plate. Xsp2 included 3 nM 6-alpha-fluorotestosterone and 1.5 nM norgestrel to stimulate the androgen receptor.ATG_M_61_XSP2 is one of 29 assay components measured or calculated from the ATG_XSP2_multi-species_TRANS assay. It is designed to make measurements of mRNA induction, a form of inducible reporter, as detected with fluorescence intensity signals by Reverse transcription polymerase chain reaction (RT-PCR) and Capillary electrophoresis technology.This assay endpoint, ATG_M_61_XSP2, was analyzed in the positive analysis fitting direction relative to DMSO as the negative control and baseline of activity. Using a type of inducible reporter, measures of mRNA for gain-of-signal activity can be used to understand the background control at the transcription factor-level as they relate to the gene. Furthermore, this assay endpoint can be referred to as a secondary readout, because this assay has produced multiple assay endpoints where this one serves a background control function. To generalize the intended target to other relatable targets, this assay endpoint is annotated to the background measurement intended target family, where the subfamily is internal marker.
Human liver HepG2 cells are transiently transfected with multiple reporter transcription units (MRTUs) in 6-well plates using FuGene 6 reagent (Roche; 3 ml FuGene/1 mg DNA). The MRTU constructs are regulated by a cis-regulating element (promoter). […] A major difference between the CIS and TRANS system is that in CIS activities of endogenous TFs are measured, whereas the TRANS assay evaluates changes in activities of exogenous, chimeric NR-Gal4 proteins. […] At the end of 24 hour incubation, total RNA was isolated using TriZol reagent (Invitrogen). The isolated RNA is then reverse-transcribed using oligo(dT) primer and Mo-MLV reverse transcriptase (Invitrogen) with DNAse I (Ambion) treatment for 30 min. The one-tenth of the produced cDNA was amplified by PCR using Taq DNA polymerase (Invitrogen) and two reporter sequence-specific primers. The PCR products were fluorescently labeled by primer extension with 6-arboxyfluorescein (6-FAM) 5'-labeled reporter sequence-specific primer (2 min at 95 C, 20 s at 68 C and 10 min at 72 C) and these products were digested with 5U of HpaI (New England Biolabs) for 2h at 37 C. The fragments were purified using Qiaquick PCR columns (Qiagen), analyzed on an ABI 3130xL genetic analyzer (Applied Biosystems) with peak positions identified by using a set of X-rhodamine (ROX)-labeled MapMarker1000 molecular weight standards (BioVentures). The raw capillary electrophoresis data was processed using Attagraph software (Attagene).

[8] = molecular target: zebrafish Thyroid Hormone Receptor beta (TRb), thrb (gene 30607) (UniProt Q9PVE4); assay: ATG_zfTRb_XSP2: Attagene TRANS-FACTORIAL Multi-Species (XSP1) HepG2 Assay for zebrafish Thyroid Hormone Receptor beta (TRb) (AID 2283836);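 on AC50: potency for induction of reporter signal above DMSO so agonist direction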
In short: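 Fluorescence of labelled reporter cDNA fragments, separated by capillary electrophoresis, gives mRNA induction from exogenous NR-Gal4 chimeras in transiently transfected HepG2 cells after 24 h dosing; 3 nM 6-alpha-fluorotestosterone and 1.5 nM norgestrel included in the run.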

[9] = ATG_XTT_Cytotoxicity_XSP2: Cytotoxicity Assessment in the Attagene TRANS-FACTORIAL Multi-Species (XSP2) HepG2 Assay (AID 2283837)
In short: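 HepG2 cells, transiently transfected with multiple reporter constructs, exposed to chemical for 24 h. Cell number assessed with XTT fluorescence read-out; loss of signal fitted relative to DMSO.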

[10] = molecular target: zebrafish Thyroid Hormone Receptor alpha (TRa), thraa (gene 30670) (UniProt Q98867); assay: ATG_zfTRa_XSP2: Attagene TRANS-FACTORIAL Multi-Species (XSP1) HepG2 Assay for zebrafish Thyroid Hormone Receptor alpha (TRa) (AID 2283832);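 further: actives raise zebrafish TRa-Gal4 reporter transcript above DMSO baseline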
In short: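 Chimeric receptor-Gal4 activity was assessed in transfected human liver HepG2 cells 24 h after dosing, using reporter transcript levels detected by RT-PCR and capillary electrophoresis. DMSO served as baseline.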

Sequence of Nuclear receptor subfamily 1 group I member 2 (Mus musculus) (O54915 whole entry, looked up, the tested form may be a part): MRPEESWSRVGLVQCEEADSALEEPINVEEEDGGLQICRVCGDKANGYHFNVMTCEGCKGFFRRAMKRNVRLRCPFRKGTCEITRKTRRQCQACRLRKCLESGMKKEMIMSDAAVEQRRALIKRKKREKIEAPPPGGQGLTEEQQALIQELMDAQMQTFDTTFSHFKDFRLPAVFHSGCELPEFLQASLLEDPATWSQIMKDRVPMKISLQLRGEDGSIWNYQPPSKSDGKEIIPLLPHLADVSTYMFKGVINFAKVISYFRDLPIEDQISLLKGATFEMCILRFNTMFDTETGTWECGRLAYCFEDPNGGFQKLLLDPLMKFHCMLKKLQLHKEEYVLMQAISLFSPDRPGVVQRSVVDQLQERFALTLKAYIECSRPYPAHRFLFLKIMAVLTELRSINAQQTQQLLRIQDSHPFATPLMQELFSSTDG
Sequence of Estrogen receptor (Homo sapiens) (P03372 whole entry, looked up, the tested form may be a part): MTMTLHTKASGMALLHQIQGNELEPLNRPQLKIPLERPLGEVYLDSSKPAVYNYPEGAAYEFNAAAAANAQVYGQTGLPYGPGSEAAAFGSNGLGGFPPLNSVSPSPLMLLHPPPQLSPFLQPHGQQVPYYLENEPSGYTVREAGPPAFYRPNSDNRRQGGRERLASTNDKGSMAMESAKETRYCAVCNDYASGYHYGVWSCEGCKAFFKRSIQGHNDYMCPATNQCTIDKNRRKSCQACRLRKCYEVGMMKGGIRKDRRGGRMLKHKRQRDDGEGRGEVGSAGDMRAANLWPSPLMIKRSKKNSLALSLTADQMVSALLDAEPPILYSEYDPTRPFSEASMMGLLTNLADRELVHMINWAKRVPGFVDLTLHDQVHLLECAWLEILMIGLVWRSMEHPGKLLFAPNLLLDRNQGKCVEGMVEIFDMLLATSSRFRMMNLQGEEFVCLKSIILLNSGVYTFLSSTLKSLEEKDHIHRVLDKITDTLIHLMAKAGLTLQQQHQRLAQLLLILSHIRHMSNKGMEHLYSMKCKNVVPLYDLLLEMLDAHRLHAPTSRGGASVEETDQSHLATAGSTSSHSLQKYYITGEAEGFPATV
Sequence of zebrafish Thyroid Hormone Receptor alpha (TRa), thraa (gene 30670) (Q98867 whole entry, looked up, the tested form may be a part): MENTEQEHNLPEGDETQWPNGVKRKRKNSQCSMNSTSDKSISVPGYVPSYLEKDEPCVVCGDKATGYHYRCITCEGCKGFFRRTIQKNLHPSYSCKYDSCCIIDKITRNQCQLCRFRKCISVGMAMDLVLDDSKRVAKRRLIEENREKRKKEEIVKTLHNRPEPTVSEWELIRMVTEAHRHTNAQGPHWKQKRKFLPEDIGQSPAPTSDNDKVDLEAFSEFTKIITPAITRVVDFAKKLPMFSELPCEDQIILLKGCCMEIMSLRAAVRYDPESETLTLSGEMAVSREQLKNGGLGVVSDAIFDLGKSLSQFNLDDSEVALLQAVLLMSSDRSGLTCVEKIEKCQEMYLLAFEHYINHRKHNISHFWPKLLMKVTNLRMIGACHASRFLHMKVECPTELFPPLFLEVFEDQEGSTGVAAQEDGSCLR
Sequence of Peroxisome proliferator-activated receptor gamma (Homo sapiens) (P37231 whole entry, looked up, the tested form may be a part): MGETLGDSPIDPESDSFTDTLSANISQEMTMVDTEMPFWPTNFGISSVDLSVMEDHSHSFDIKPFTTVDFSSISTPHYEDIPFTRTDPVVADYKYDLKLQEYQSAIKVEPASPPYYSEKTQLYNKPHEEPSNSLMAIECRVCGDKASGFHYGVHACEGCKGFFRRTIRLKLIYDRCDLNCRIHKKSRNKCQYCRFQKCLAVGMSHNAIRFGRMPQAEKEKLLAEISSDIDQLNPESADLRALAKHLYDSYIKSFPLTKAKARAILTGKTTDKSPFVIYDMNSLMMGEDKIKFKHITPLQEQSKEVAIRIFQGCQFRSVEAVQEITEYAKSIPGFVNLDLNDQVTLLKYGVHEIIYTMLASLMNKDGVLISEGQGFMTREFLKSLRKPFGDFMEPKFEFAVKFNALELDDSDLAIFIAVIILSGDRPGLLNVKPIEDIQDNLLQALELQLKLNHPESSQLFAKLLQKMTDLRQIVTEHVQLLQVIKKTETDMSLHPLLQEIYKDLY
Sequence of zebrafish Thyroid Hormone Receptor beta (TRb), thrb (gene 30607) (Q9PVE4 whole entry, looked up, the tested form may be a part): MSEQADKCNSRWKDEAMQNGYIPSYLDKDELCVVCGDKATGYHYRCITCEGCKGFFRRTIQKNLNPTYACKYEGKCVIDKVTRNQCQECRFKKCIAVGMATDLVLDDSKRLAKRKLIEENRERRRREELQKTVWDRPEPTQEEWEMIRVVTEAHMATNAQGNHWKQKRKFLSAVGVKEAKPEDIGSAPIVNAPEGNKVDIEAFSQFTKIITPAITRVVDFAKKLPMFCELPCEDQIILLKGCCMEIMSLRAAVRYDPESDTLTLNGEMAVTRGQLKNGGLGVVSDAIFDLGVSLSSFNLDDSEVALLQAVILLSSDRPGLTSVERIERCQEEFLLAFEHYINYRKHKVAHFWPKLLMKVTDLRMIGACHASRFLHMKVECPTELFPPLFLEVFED
Sequence of mouse Peroxisome Proliferator-activated Receptor gamma (PPARg), Pparg (gene 19016) (P37238 whole entry, looked up, the tested form may be a part): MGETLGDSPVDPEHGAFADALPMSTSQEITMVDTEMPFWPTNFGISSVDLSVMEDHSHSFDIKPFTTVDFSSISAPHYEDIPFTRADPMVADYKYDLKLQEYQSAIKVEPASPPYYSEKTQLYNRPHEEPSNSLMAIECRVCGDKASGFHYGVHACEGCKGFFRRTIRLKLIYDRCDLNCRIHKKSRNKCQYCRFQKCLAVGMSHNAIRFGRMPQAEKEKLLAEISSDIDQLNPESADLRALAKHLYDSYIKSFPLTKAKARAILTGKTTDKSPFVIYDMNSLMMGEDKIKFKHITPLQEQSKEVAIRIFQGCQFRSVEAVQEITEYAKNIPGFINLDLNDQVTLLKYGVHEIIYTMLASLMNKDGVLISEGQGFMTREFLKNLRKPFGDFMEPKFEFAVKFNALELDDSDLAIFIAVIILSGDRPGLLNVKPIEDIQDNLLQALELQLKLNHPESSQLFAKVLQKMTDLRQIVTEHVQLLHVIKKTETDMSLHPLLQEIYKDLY

With `COP(=S)(OC)SCn1nnc2ccccc2c1=O` the AC50 [1] was 24.7 µM (active), the outcome [1] was “inactive” and the AC50 [2] was 93.7 µM (active) and 23.2 µM (active). For the same compound, the AC50 [3] was 51.6 µM (active) and 32.6 µM (active), the outcome [4] was “inactive” and the outcome [5] was “inactive”. The outcome [6] was “inactive”, the outcome [7] was “inactive” and the outcome [8] was “inactive”. For the same compound, the outcome [9] was “inactive”.

With `CC1(C)CCC(=Cc2ccc(Cl)cc2)C1(O)Cn1cncn1` (centres undefined) the AC50 [1] was 13.4 µM (active), the outcome [2] was “inactive” and the outcome [3] was “inactive”. For the same compound, the AC50 [4] was 6.24 µM (active), the outcome [10] was “inactive” and the outcome [5] was “inactive”. The outcome [6] was “inactive” and the outcome [8] was “inactive”.

With `CSC(=O)c1c(C(F)F)nc(C(F)(F)F)c(C(=O)SC)c1CC(C)C` the AC50 [1] was 3.05 µM (active), the AC50 [2] was 6.53 µM (active) and the AC50 [3] was 5.52 µM (active). For the same compound, the AC50 [4] was 0.442 µM (active).

With `CCN(CC)C(=O)C(C)Oc1cccc2ccccc12` (centres undefined) the AC50 [1] was 7.99 µM (active), the AC50 [2] was 39.8 µM (active) and the AC50 [3] was 42.6 µM (active). The AC50 [4] was 6.17 µM (active), the outcome [10] was “inactive” and the outcome [5] was “inactive”. For the same compound, the outcome [6] was “inactive”, the outcome [7] was “inactive” and the outcome [8] was “inactive”.

In the case of `CC1(C)C(C=C(Cl)Cl)C1C(=O)OC(C#N)c1cccc(Oc2ccccc2)c1` (centres undefined), the AC50 [1] is reported as 17.5 µM (active), the AC50 [2] is reported as 14.2 µM (active) and the AC50 [3] is reported as 27.8 µM (active). The AC50 [4] was 2.65 µM (active), the outcome [10] was “inactive” and the AC50 [5] was 12.6 µM (active). For the same compound, the outcome [6] was “inactive”, the outcome [7] was “inactive” and the outcome [8] was “inactive”.

In the case of `C=C(C)CN(CC)c1c([N+](=O)[O-])cc(C(F)(F)F)cc1[N+](=O)[O-]`, the AC50 [1] is reported as 7.36 µM (active) and 44.2 µM (active), the AC50 [2] is reported as 41 µM (active) and 23 µM (active) and the AC50 [3] is reported as 43.7 µM (active) and 52.8 µM (active). For the same compound, the AC50 [4] was 3.92 µM (active) and 2.8 µM (active), the outcome [10] was “inactive” and the outcome [5] was “inactive”. The outcome [7] was “inactive” and the outcome [8] was “inactive”.

For `Cc1c(COC(=O)[C@@H]2[C@H](/C=C(\Cl)C(F)(F)F)C2(C)C)cccc1-c1ccccc1`, the AC50 [1] was 26.1 µM (active), the outcome [2] was “inactive” and the outcome [3] was “inactive”. The AC50 [4] was 2 µM (active), the outcome [10] was “inactive” and the outcome [6] was “inactive”. The outcome [8] was “inactive”.

In the case of `COP(=S)(OC)Oc1ccc([N+](=O)[O-])c(C)c1`, the AC50 [1] is reported as 32.5 µM (active), the AC50 [2] is reported as 55.8 µM (active) and the AC50 [3] is reported as 31.3 µM (active). The AC50 [4] was 4.6 µM (active), the outcome [10] was “inactive” and the outcome [5] was “inactive”. The outcome [6] was “inactive”, the outcome [7] was “inactive” and the outcome [8] was “inactive”.

For `N#Cc1c[nH]cc1-c1cccc2c1OC(F)(F)O2`, the AC50 [1] was 1.51 µM (active), the AC50 [2] was 14 µM (active) and 21.7 µM (active) and the AC50 [3] was 27.2 µM (active). The AC50 [4] was 6.52 µM (active) and 6.26 µM (active), the AC50 [10] was 27 µM (active) and the outcome [10] was “inactive”. For the same compound, the outcome [5] was “inactive”, the outcome [6] was “inactive” and the outcome [7] was “inactive”. For the same compound, the AC50 [8] was 100 µM (active) and the outcome [8] was “inactive”.

With `CC(C)NC(=O)N1CC(=O)N(c2cc(Cl)cc(Cl)c2)C1=O` the AC50 [1] was 6.97 µM (active), the AC50 [2] was 33.2 µM (active) and the AC50 [3] was 40.6 µM (active). For the same compound, the AC50 [4] was 6.7 µM (active), the outcome [10] was “inactive” and the outcome [5] was “inactive”. The outcome [6] was “inactive”, the outcome [7] was “inactive” and the outcome [8] was “inactive”.

Reference: PubChem BioAssay (EPA / NIEHS)
